# In PubChem BioAssay (NCI):
# The panel holds about 83,000 compounds, 20% with a hit somewhere; the sample as a whole holds those more often.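 Growth was measured after 48 h exposure to one concentration of compound in 96-well plates. Values under 10 count as active.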 Values without a mark were called inactive. Activity calls are given as the source filed them.
# Key:
# Assay in all cases: NCI-60 one-dose screen, 48 h (100 = growth as untreated, 0 = no growth, -100 = all killed)
# Conditions in all cases: 10 µM
# [1] = tested on: K-562 leukemia
# [2] = tested on: MALME-3M melanoma
# [3] = tested on: MDA-MB-231 breast
# [4] = tested on: RXF 393 renal
# [5] = tested on: SF-268 CNS
# [6] = tested on: SF-295 CNS
# [7] = tested on: SF-539 CNS
# [8] = tested on: UACC-257 melanoma
# [9] = tested on: M14 melanoma
# [10] = tested on: HCT-15 colon
SMILES,growth [1],growth [2],growth [3],growth [4],growth [5],growth [6],growth [7],growth [8],growth [9],growth [10]
CC(=O)[C@H]1CC[C@H]2[C@@H]3CCC4=CC(=O)C=C[C@]4(C)[C@H]3CC[C@]12C,76.6%,89.3%,100%,125%,102%,92.5%,87.9%,87.8%,107%,106%
CN(C)CCCn1c(=O)c2ccccc2c2cnc3[nH]ccc3c21,-10.9% (active),-25.1% (active),-11.2% (active),5.57% (active),21.1%,12.4%,30.3%,-20.6% (active),-6.79% (active),10.5%
COc1cc(-c2nn3c(/C=C4/C(=O)Nc5ccccc54)c(-c4ccc(C)cc4)nc3s2)cc(OC)c1OC,55.7%,-23.8% (active),50.6%,63.7%,15.9%,74.1%,81.8%,34.4%,42.9%,58.9%
O=C1/C(=C\c2ccc(F)cc2)CN(C(=O)c2ccccc2)C/C1=C\c1ccc(F)cc1,4.01% (active),8.3% (active),-25.9% (active),26.6%,26%,-3.21% (active),69.2%,36.5%,4.22% (active),1.64% (active)
CCCCCCN1C(=O)C2=C(c3ccc(Cl)cc3)Nc3c(c(C)nn3-c3ccccc3)C2c2ccccc21 (centres undefined),85.3%,90.9%,103%,83.7%,103%,92.4%,105%,90.7%,103%,93.4%
CC1(C)N=C(N)N=C(N)N1c1ccc(CCc2ccccc2)c(Cl)c1,11.2%,43.3%,39.7%,44%,21.1%,17.7%,21.8%,3.1% (active),20.5%,39.7%
Cc1cc(C)c(NC(=O)c2sc3nc4c(cc3c2N)C(=O)CCC4)c(C)c1,19.8%,42.1%,35.7%,-6.66% (active),38.6%,-11.3% (active),-6.5% (active),48.7%,16.4%,31.8%
Nc1c(C(=O)Nc2cccc3ccccc23)sc2nc3c(cc12)C(=O)CCC3,10.3%,59.9%,8.28% (active),-5.71% (active),36.1%,-1.44% (active),-13.1% (active),45%,12.6%,18.9%
COc1ccc(-c2nn(-c3cccc(NC(=O)Nc4ccc(Cl)c(C(F)(F)F)c4)c3)cc2-c2ccncc2)cc1Cl,15.4%,-8.87% (active),0.455% (active),19.3%,31%,-2.09% (active),-7.12% (active),-7.89% (active),6.17% (active),16.3%
ClCC#CCSc1ncnc2c1ncn2CC#CCCl,17.5%,-46.3% (active),20.2%,-65.9% (active),-22.4% (active),8.11% (active),26%,55%,2.78% (active),30.1%
Nc1c(C(=O)Nc2ccccc2Cl)sc2nc3c(cc12)C(=O)CCC3,24.9%,38.5%,70.3%,61.7%,95.7%,14.7%,69.9%,42.9%,50.2%,32.8%
CC(=O)c1nc2ccccc2n1CCN1CCN(C)CC1,15.3%,17.6%,42.9%,48%,48.1%,153%,35.3%,49.8%,20.5%,98.9%
Nc1ccc2c(c1)C1(CCC2)NC(=O)NC1=O (centres undefined),95.8%,101%,101%,96.1%,100%,108%,93%,–,100%,92.7%
CCN(CC)CCSCCN(CC)CC,100%,106%,118%,104%,106%,101%,97%,97.6%,111%,97.9%
CC1(C)CCC(=NNC(N)=S)CC1,94.6%,107%,116%,115%,103%,88.2%,98.1%,102%,113%,98.8%
c1ccc2c(-c3nc(N4CCOCC4)c4c5c(sc4n3)CCCCCC5)cccc2c1,115%,97%,96.7%,95.9%,102%,98.1%,98.9%,110%,110%,100%
CCN1CCCC1CNC(=O)c1ncc(-c2ccc(C(F)(F)F)cc2)c(NC2CCCCCC2)n1 (centres undefined),8.32% (active),54%,67.3%,74.1%,86.8%,69.3%,94.7%,-46.2% (active),26.1%,90.8%
COc1ccc(-c2nn(-c3cccc(NC(=O)c4ccc5c(c4)OCCO5)c3)cc2-c2ccncc2)cc1Cl,18.4%,4.38% (active),27.2%,0.93% (active),34.8%,-26% (active),-20.7% (active),34.9%,13.5%,32.8%
COc1ccc2c(c1)O/C(=C\c1ccc([N+](=O)[O-])s1)C2=O,-1.48% (active),80%,37.4%,-17.3% (active),-9.02% (active),69%,34.5%,64.4%,30.3%,0.318% (active)
Cc1nc2c(c(=O)[nH]1)OCN(Cc1ccccc1)C2,88%,87%,107%,118%,103%,107%,109%,97.8%,101%,99.4%
Cc1ccc(S(=O)(=O)OCCN(CCOS(=O)(=O)c2ccc(C)cc2)c2c[nH]c(=O)[nH]c2=O)cc1,105%,117%,109%,106%,108%,112%,96.4%,91.4%,105%,99.7%
COc1cc2nc(Nc3cccc(NC(C)=O)c3)nc(N)c2cc1OC,103%,101%,86.9%,94.1%,92.3%,131%,101%,98.3%,107%,93.8%
COc1ccc(OC)c(NC(=O)c2sc3nc4c(cc3c2N)C(=O)CCC4)c1,61.7%,86.4%,86.9%,85.4%,110%,80.9%,97.3%,93.5%,93.9%,80.6%
COc1cccc(Cn2c(-c3nonc3N)nc3ccccc32)c1,9.47% (active),68.3%,27.7%,-40.1% (active),42%,-26.9% (active),-34.6% (active),49.2%,20.4%,24.1%
CC(=O)C1CCC2C3CC(F)C4=CC(=O)CCC4(C)C3C(O)CC12C (centres undefined),86.1%,86.6%,98.8%,118%,106%,97.8%,101%,98.6%,93.6%,108%
CS(=O)(=O)Nc1ccc(Nc2c3ccccc3nc3cc([N+](=O)[O-])ccc23)cc1,7.9% (active),22.6%,50.9%,34.5%,11.6%,4.34% (active),24.4%,44.6%,4.52% (active),6.81% (active)
Cc1ccc(-c2n[nH]c(=O)c3noc(-c4ccc(C)cc4)c23)cc1,13.2%,26.4%,58.1%,38%,53.5%,49.3%,3% (active),55.9%,28.8%,33.1%
